Screening data as filed in PubChem BioAssay.
Most compounds without a hit are left out; they make up all but 8.2% or so of the library.
ELG1 DNA repair = blocks ELG1-dependent DNA repair in HEK293T cells; 330,000 tested, 2.3% active; HEK293T ELG1-luciferase reporter, luminescence, 16 h; DNA damage induced by 5-fluorouridine; Potency, µM (doses to about 46.1 µM), without a hit: at the top dose activity change, negative = inhibition, usual class: inhibitors; further: on the % scale 0 is the no-effect control and ±100 the full control effect; nearly all actives have a fitted effect of over 55% in size
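Step one: seed 2,000 cells per well. Step two: pin-transfer compound or DMSO alongside 5-fluorouridine. Step three: incubate 16 hr, 37 °C, 5% CO2. Step four: add ONE-Glo, wait 30 min, read luminescence.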
KB-3-1 cytotox = KB-3-1 parental cell cytotoxicity; KB-3-1 viability, CellTiter-Glo ATP luminescence, 72 h; Potency, µM (top dose mostly 46.1 µM), hits mostly cytotoxic; 400,000 tested, 1.4% active; AID 1347075; further: on the % scale 0 is the no-effect control and ±100 the full control effect; nearly all actives have a fitted effect of over 60% in size
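Using CellTiter-Glo luminescence, growth of non-resistant KB-3-1 adenocarcinoma cells is assessed 72 h after pin-tool compound addition at 37 °C. Normalized responses across the concentration series yield fitted curves.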
KB-V1 cytotox = kills drug-selected multidrug resistant KB-V1 cells; KB-V1 MDR cells viability, CellTiter-Glo, 72 h; Potency, µM (top dose mostly 46.1 µM), actives largely listed as cytotoxic; 400,000 tested, 3.4% active; further: on the % scale 0 is the no-effect control and ±100 the full control effect; nearly all actives have a fitted effect of over 60% in size
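Potencies derive from concentration-effect curves fitted to normalized luminescence (CellTiter-Glo) of KB-V1 cells treated for 72 h at 37 degrees C in phenol-red-free DMEM containing 10% FBS.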
SW480 rereplic = DNA re-replication induction in SW480 cells | SW480 DNA re-replication, Hoechst DNA content imaging, 48 h | Potency, µM (doses to about 46.1 µM), for inactives: top-dose re-replication activation, usual class: activators | 340,000 tested, 1.8% active; further: % of control where 0% means no effect; nearly all actives have a fitted effect of over 55% in size
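Per well, 250 cells were exposed to pinned compound for 48 hr. Nuclear DNA was visualised with Hoechst (40 min, 37 C) and total object intensity recorded by fluorescence scanning.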
MCF10A rereplic = induces DNA re-replication in MCF 10a normal breast cells | MCF 10A DNA re-replication, Hoechst nuclear intensity, 48 h | Potency, µM (series often up to 46.1 µM), for the others: at the highest dose activity, positive = re-replication, most hits filed as activators | 350,000 tested, 2.9% active | AID 624296; further: % of control where 0% means no effect; nearly all actives have a fitted effect of over 50% in size
Numbers without * were called inactive; i = inactive; ? = inconclusive; · = not tested or not shown; [ ] = remark or other dose. The call rests on the fitted dose curve; in most records, active means well fitted curve in the direction sought with a large enough effect; inconclusive means small, poorly fitted or top-dose-only effect, or another doubt; inactive means no such curve, though single readings can be large; an effect the other way counts as inactive or inconclusive. Potency means the concentration at half of the fitted maximal effect.

SMILES | ELG1 DNA repair | KB-3-1 cytotox | KB-V1 cytotox | SW480 rereplic | MCF10A rereplic
Cc1ccc(C)c(NC(=O)CN(C)C(=O)CSC(C)C(=O)Nc2cc(C)on2)c1 (stereo unspecified) | -5.1% | i | i | ? | 5.0%
COc1ccc(NS(=O)(=O)c2cc(NC(=O)[C@@H](NC(=O)c3ccccc3)C(C)C)ccc2C)cc1 | ? | 8.2µM* | ? | ? | 18.4µM*
CCOc1cc(C(=S)N2CCCC2)ccc1OCC(=O)Nc1c(C)cc(C)cc1C | 20.6µM* | i | ? | -1.0% | -8.1%
Cc1cccc(N(C)c2cc(-c3ccc(F)cc3)nc3ccnn23)c1 | · | i | i | · | ·
CCOc1cc(N2CCOCC2)c(OCC)cc1NC(=O)Cc1cccc2ccccc12 | 18.4µM* | i | ? | -0.5% | 15.5%
Clc1ccc(-c2c[n+](Cc3ccc(Cl)c(Cl)c3)c3n2CCC3)cc1 | -13.3% | · | · | · | ·
O=C1[C@H]2[C@@H](C(=O)N1c1cc(Cl)cc(Cl)c1)[C@]1(C(=O)Nc3ccccc31)N1CCC[C@@H]21 | ? | i | 14.6µM* | -3.0% | 28.8%
Cc1noc(C)c1CSCC(=O)N1CCN(c2ccc(F)cc2)CC1 | 11.2µM* | ? | 2.91µM* | -12.0% | -1.5%
Cc1nn(-c2ccccc2)c(C)c1C(=O)OC/C(O)=C(\C#N)c1nc2ccccc2[nH]1 | -13.7% | i | i | -2.3% | ?
CCCCCCCCCCn1ccc(=N)cc1 | ? | 2.31µM* | ? | 20.6µM* | ?
CCCCCC(O)(c1ccc(OC)cc1)C(CN1CCOCC1)c1ccccc1 (stereo unspecified) | -8.3% | ? | 13µM* | ? | 16.4µM*
Cc1ccccc1NC(=O)CSc1nnc(-c2ccccc2)n1-c1ccccc1 | 2.0% | i | ? | 5.9% | -0.4%
CCc1ccc(C(=O)COC(=O)c2cc([N+](=O)[O-])ccc2NCCO)cc1 | 14.6µM* | i | ? | 2.8% | 12.2%
Cn1ccc(C(=O)Nc2sc3c(c2C#N)CCC3)n1 | 10.6% | i | i | 14.2% | 0.9%
O=[N+]([O-])c1ccc(N/N=C/c2cccnc2)cc1 | 18.5% | i | i | ? | 12.7%
COc1ccccc1N1CCN(/N=C/c2cc(OC)c(OC)c(OC)c2)CC1 | -0.6% | i | 14.6µM* | -81.3% | -73.7%
Cc1cc(Nc2cc(Cl)nc(Sc3ccc(NC(=O)C4CC4)cc3)n2)n[nH]1 | · | 1.64µM* | i | 20.6µM* | 34.3%
O=C(CO/N=C/c1ccccc1O)N1CCc2ccccc21 | ? | i | 13µM* | 0.6% | 6.3%
O=C(Nc1cc(S(=O)(=O)N2CCCCC2)ccc1Cl)c1ccccc1NS(=O)(=O)c1ccc(F)cc1 | 4.11µM* | 4.61µM* | ? | ? | ?
CCCCNC(=O)c1cccc2c(=O)c(C)c(-c3ccccc3)oc12 | ? | i | ? | -2.9% | 10.9%
O=C(c1cccc(C(=O)N2CCN(c3ccccc3F)CC2)c1)N1CCN(c2ccccc2F)CC1 | 16.4µM* | i | i | 2.8% | 13.5%
Cc1cccc(C)c1NC(=O)CSc1nc(C)c(CC(=O)c2ccc(Br)cc2)c(C)c1C#N | -6.5% | ? | ? | 9.8% | 16.4µM*
CCN(CC)S(=O)(=O)c1ccc(N2CCOCC2)c(NC(=S)NC(=O)c2ccco2)c1 | 16.4µM* | i | i | 0.4% | ?
Cc1nnc(SCCn2c(N3CCC(C)CC3)nc3c2c(=O)n(C)c(=O)n3C)s1 | · | ? | 11.6µM* | -9.6% | 14.2%
Fc1cnc(N/N=C/c2ccc(-c3ccc(Br)cc3)o2)nc1N1CCOCC1 | 11.6µM* | i | i | -11.5% | 0.5%
COc1ccc(NC(=O)Nc2nnc(N(C)C3CCCCC3)s2)c(OC)c1 | · | i | i | · | ·
CCCN1C(=O)/C(=C/c2nc3ccccc3c(=O)[nH]2)c2ccccc21 | -6.3% | i | i | 0.3% | -2.0%
COc1ccc(C2=NS(=O)(=O)N(C)C(C(=O)Nc3ccc(F)cc3F)=C2)cc1 | 6.1% | i | i | -1.4% | -3.5%
O=C1NC(=Nc2ccccc2)SC1(CO)CO | -1.5% | i | i | -12.5% | -1.4%
